# Legend:
# Assay type in all cases: functional
# [1] = target: Solute carrier family 2, facilitated glucose transporter member 1 (Homo sapiens) (UniProt P11166); experiment: ST_JUDE_LEISH: Cytotoxicity at 2uM final concentration against transgenic Leishmania Mexicana promastigotes LmGLUT1 that are glucose transport deficient and complemented with the human glucose transporter GLUT1. Activity is measured by DNA content using SYBR green in vitro
# [2] = target: Hexose transporter 1 (Plasmodium falciparum) (UniProt O97467); experiment: ST_JUDE_LEISH: Cytotoxicity at 2uM final concentration against transgenic Leishmania Mexicana promastigotes LmPfHT that are glucose transport deficient and complemented with the Plasmodium falciparum hexose transporter. Activity is measured by DNA content using SYBR green in vitro
# [3] = target: Glucose transporter (Leishmania mexicana) (UniProt O61059); experiment: ST_JUDE_LEISH: Cytotoxicity at 2uM final concentration against transgenic Leishmania Mexicana promastigotes LmGT2 that are glucose transport deficient and complemented with the L. Mexicana glucose transporter 2. Activity is measured by DNA content using SYBR green in vitro
# Sequence of Solute carrier family 2, facilitated glucose transporter member 1 (Homo sapiens) (P11166 whole entry): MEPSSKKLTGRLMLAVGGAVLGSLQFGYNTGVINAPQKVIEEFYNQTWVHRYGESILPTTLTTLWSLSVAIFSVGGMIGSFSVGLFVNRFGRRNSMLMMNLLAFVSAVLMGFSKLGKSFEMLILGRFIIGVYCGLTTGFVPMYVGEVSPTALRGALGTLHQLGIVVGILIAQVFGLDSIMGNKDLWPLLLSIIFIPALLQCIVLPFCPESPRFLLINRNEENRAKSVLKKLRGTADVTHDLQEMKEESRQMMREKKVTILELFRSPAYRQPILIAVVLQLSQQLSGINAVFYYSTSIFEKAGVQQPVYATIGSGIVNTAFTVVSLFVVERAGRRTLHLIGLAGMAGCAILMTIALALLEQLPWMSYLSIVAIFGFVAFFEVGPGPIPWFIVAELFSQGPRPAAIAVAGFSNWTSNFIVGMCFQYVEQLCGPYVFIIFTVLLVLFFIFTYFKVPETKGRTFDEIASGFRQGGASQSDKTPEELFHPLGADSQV
Structure (SMILES),inhibition [1] [%],inhibition [2] [%],inhibition [3] [%]
C=C(C)C1CC=C(CN2CCCC(n3ccc4cc(NC(=O)c5ccco5)ccc43)CC2)CC1 (stereo not given),-1.77,3.75,-2.38
[O-][s+]1c(Cl)c(-c2ccc(Cl)cc2)c2ccc(Cl)cc21 (stereo not given),6.36,8.82,3.59
[O-][S+]1c2ccccc2Sc2ccccc21,2.27,3.44,1.95
COc1ccccc1C1CCN(C2CCC(NC(=O)/C=C/c3cccc(C(F)(F)F)c3)CC2)CC1 (stereo not given),3.95,3.68,5.04
CN(C)CCCc1cc2c(cc1Cl)CCN2C(=O)Nc1ccc(-c2ccncc2)c2ccccc12,-2.58,-1.62,-3.5
COc1ccc2ncc(Cl)c(CCN3CC[C@@H](CNCc4cc5c(cn4)OCS5)C3)c2n1,6.89,7.89,12.2
COc1c(CN2CCOCC2)cccc1-c1cc2c(-c3ccc(C(=O)O)c(C(C)C)c3)ccnc2[nH]1,4.23,3.17,3.15
CC(C)(CNCc1ccc(F)c(F)c1)c1nc(-c2ccnc(N)n2)c(-c2ccc(Cl)c(O)c2)[nH]1,3.92,1.07,2.56
Oc1ccccc1-c1nc2cccnc2n1CCc1cccc(C(F)(F)F)c1,4.81,3.7,5.31
CN(C)CCCOc1ccccc1CN1CC[C@H](NC(=O)c2ccc(Cl)c(Cl)c2)C1,-0.17,-0.54,-2.05
CN1CCc2ccc(NC(=O)Nc3ccc(-c4ccccc4)cc3)cc2C1,1.53,0.83,0.87
O=C(Nc1ccc(OC2CCN(Cc3ccsc3)C2)c(Cl)c1)c1ccsc1 (stereo not given),2.57,2.64,1.08
CCS(=O)(=O)c1ccc(OC)c(Nc2nccc(-c3c(-c4cccc(NC(=O)c5c(F)cccc5F)c4)nn4ncccc34)n2)c1,6.13,3.41,2.02
Cc1cccc2nc(-c3cccc(-c4cccc(NC(=O)C(C)CN(C)C)c4)c3)[nH]c12 (stereo not given),1.51,1.39,2.3
CCOc1ccccc1CNc1nccc(NCc2ccc(Cl)cc2Cl)n1,31.3,21.2,9.92
OCC1CCN(Cc2ccc(-c3ccc(-c4nc5cc(C(F)(F)F)ccc5[nH]4)s3)cc2)CC1,1.82,0.23,1.7
CN1CCc2cc(NS(=O)(=O)c3ccc(-c4ccc(Cl)s4)cc3)c(N3CCCCC3)cc2CC1,-0.61,0.7,-2.07
Cc1cc(N[C@@H](CC(C)C)C(=O)NC2CCCC2)nc(NCc2ccccc2C)n1,4.21,4.39,1.62
O=C(C=Cc1ccc(Cl)c(Cl)c1)NCCCCCN1CCC(CCNS(=O)(=O)c2ccc(F)cc2)CC1,1.24,0.05,4.55
COc1ccc2nccc([C@@H](O)CN3CCC(NCc4ccc(OC)c(NC=O)c4)CC3)c2c1,3.28,4.05,2.18
Cn1cc(C(=O)Nc2cccc(-c3cccc(-c4nc5cc(F)ccc5[nH]4)c3)c2)n(C)c1=O,8.03,5.98,5.83
CC(=O)Nc1ccc(Nc2ncc([N+](=O)[O-])c(Nc3ccccc3C(N)=O)n2)cc1,3.27,1.61,1.93
N#Cc1cccc(-c2ccc(C(=O)Nc3ccc4c(c3)CCN(C3CCC3)CC4)cn2)c1,7.62,4.8,5.26
CCc1n[nH]c(C(=O)Nc2cccc(N3CCCC3)c2)c1C,0.38,1.73,-1.36
O=C(Nc1ccccc1Oc1ccccc1)NC1CCN(c2ccnc3cc(Cl)ccc23)C1 (stereo not given),3.65,4.63,3.25

Structure (SMILES),inhibition [1] [%],inhibition [2] [%],inhibition [3] [%]
Cc1cccc2nc(-c3cccc(-c4ccc(C(=O)N5CCCCC5C(C)O)cc4)c3)[nH]c12 (stereo not given),4.05,4.66,5.64
Clc1ccc(OCCC2CCN(CCCCCCN3CCCCC3)CC2)cc1Cl,10.8,4.99,17
Cc1cc(C)c(C(=O)Nc2ccc3nc(C)cc(N)c3c2)c(C)c1,-0.82,1.52,2.61
CCCN(Cc1ccc(C)cc1)Cc1cc(=O)c2cc(Cl)ccc2[nH]1,9.14,10.5,9.04
COc1ccc(-c2nc(NC(=O)CSc3ccc([N+](=O)[O-])cc3)sc2C)cc1,0.33,-0.37,-1.33
CCN(C(=O)NC)C1c2cc(C#N)ccc2OC(C)(C)C1O (stereo not given),2.85,1.33,1.87
Cn1c(=O)n(C)c2cc(CNCCNc3ccnc4cc(Cl)ccc34)ccc21,2.25,3.88,0.4
CCN1CCN(CCNc2c3ccccc3nc3ccccc23)CC1,83.5,80.6,79
CCCOc1cc(OCCC)cc(-c2ccc(C(=O)Nc3ccc4ccc(C)nc4c3)c(=O)[nH]2)c1,1.35,0.78,3.33
C#CC(C)(CO)N1CCCC1 (stereo not given),1.89,4.77,1.64
COc1ccc(C2=C(Nc3ccc4oc5ccccc5c4c3)c3ccccc3C2=O)cc1,0.72,-0.17,0.33
Nc1ncnc2cc(-c3cccc(S(N)(=O)=O)c3)sc12,0.46,3.15,5.9
CC(=O)Nc1ncc(C(=O)Nc2cccc(-c3cccc(-c4nc5cc(F)ccc5[nH]4)c3)c2)s1,1.74,2.62,1.65
O=c1ccc(CNc2nc(NCCc3ccccc3)nc3cc(Cl)ccc23)c[nH]1,1.81,0.69,1.95
CCc1cc2c3c(N)nc(N)nc3ccc2n1CC,40.4,58,39.4
COc1ccc2nccc([C@@H](O)CN3CCC(NC(=O)/C=C/c4cccc(-c5ccccc5)c4)CC3)c2c1,7.76,6.73,0.36
CC1CCCCC1N(C)C1CCN(CCCNC(=O)C=Cc2ccc(Cl)cc2Cl)CC1 (stereo not given),-1.12,-1.99,1.66
CCN(CC)CCCC(C)Nc1c2ccccc2nc2ccc3ccccc3c12 (stereo not given),1.95,2.89,2.22
O=C(CN(c1cccc(C(F)(F)F)c1)S(=O)(=O)c1ccc(Cl)cc1)NCCC(c1ccccc1)c1ccccc1,-0.18,-0.47,-2.89
CCOc1ccc(-c2cc3nc(C4CCNCC4)c(C(=O)Nc4ccc(C)cc4Cl)cn3n2)cc1,4.75,-0.08,1.29
CCNc1cc(C)nc(Nc2ccccc2)n1,15.2,5.92,3.47
COc1ccc2nccc(N/N=C/c3ccccc3[N+](=O)[O-])c2c1,2.92,4.3,0.03
Cc1ccc(N2C(N)=NC(N)=NC2(C)C)cc1,2.52,2.98,2.39
CC(C)(CNC(=O)/C=C/c1ccc(Cl)c(Cl)c1)CNc1cc(=O)c2ccccc2[nH]1,-0.77,0.05,-2.49
COc1ccc(C(=O)NC2CCN(c3ccnc4cc(Cl)ccc34)C2)cc1 (stereo not given),1.59,1.83,0.51

Structure (SMILES),inhibition [1] [%],inhibition [2] [%],inhibition [3] [%]
COc1cccc(C(NC(=O)c2ccccc2)c2ccc3cccnc3c2O)c1 (stereo not given),-0.96,2.16,-1.64
CN1CCN(c2ccnc3ccc(NC(=O)Nc4ccc5ccccc5c4)cc23)CC1,2.79,1.63,2.8
O=C(/C=C/c1ccccc1Cl)Nc1ccc(Br)c(OCCN2CCC(O)(c3ccccc3)CC2)c1,2.66,0.95,-0.34
Cn1nccc1C(=O)NCCNCc1cccc(-c2cccc(-c3nc4cc(F)ccc4[nH]3)c2)c1,3.43,3.28,1.11
Cc1onc(-c2c(F)cccc2Cl)c1C(=O)Nc1ccccc1I,2.35,2.24,2.12
Nc1cccc(CNCc2cccc(-c3cccc(-c4nc5cc(F)ccc5[nH]4)c3)c2)c1,0.35,0.35,-0.66
Ic1cc(Nc2ncnc3ccsc23)ccc1OCc1ccccc1,0.8,0.85,0.81
Fc1ccc2c(NN=Cc3ccccc3F)ccnc2c1,0.28,-0.28,0.43
COc1cc(Cc2cnc(N)nc2N)ccc1OCc1ccc(NC(C)=O)cc1,1.71,4.96,3.61
CC(C)CCNC(=O)C1Cc2c([nH]c3cc(Br)ccc23)C2(CCN(Cc3ccccc3)CC2)N1 (stereo not given),15,11.3,14.8
Cc1sc2nc(CSc3ccccc3)nc(N3CCN(CC(=O)NC4CC4)CC3)c2c1C,-0.96,-2.01,-1.85
c1ccc2c(c1)CN(Cc1cc3ccccc3[nH]1)CC1(CCN(Cc3c[nH]c4cnccc34)CC1)O2,1.1,-0.02,-0.44
Cc1sc2cc(Cl)cc(Cl)c2c1S(=O)(=O)Nc1ccc2nccc(N3CCNCC3)c2c1,-1.42,-0.22,-0.24
Cc1ccc(CNC(=O)[C@H](CCCN)Nc2cc(C)nc(NCC3CCCCC3)n2)cc1,1.46,1.17,0.32
CC(C)=CCN1CCC(C(=O)Nc2ccc(-c3nc4ccccc4[nH]3)cc2)CC1,5.64,5.1,6.97
C/C(=C\C(=O)NC1CC1)c1ccccc1OCc1ccccc1,0.29,-2.11,3.94
CN1CCN(CCCN(Cc2cccc(-c3ccc(CNCc4ccc5c(c4)OCO5)cc3)c2)C(=O)CCC2CCCC2)CC1,51.2,45.7,34.4
COc1ccc2nccc(NC(=O)C3(O)CCC(NCc4ncc5c(c4Cl)OCCO5)CC3)c2n1 (stereo not given),7.91,8.5,2.13
CC(OC(=O)c1ccc(C(=O)NCC2CC2)cc1)C(C)(C)C (stereo not given),4.1,3.44,-0.96
CCCCCCNC(=O)C1Cc2c([nH]c3ccc(C)cc23)C2(CCN(Cc3ccccc3)CC2)N1 (stereo not given),0.98,0.07,1.33
COCCNCc1ncsc1-c1ccc2c(Nc3cc(O)ccc3C)ccnc2c1,1.05,0.61,1
O=C(CCCCCNC(=O)c1ccc(O)c(-c2cccc(C(F)(F)F)c2)c1)NCCN1CCCCC1,5.39,4.36,0.5
Cc1nc(N)nc(N)c1Oc1cccc(Cl)c1,3.72,0.81,0.35
O=C(NCCCCN1CCC(c2ccc3ccccc3c2O)CC1)c1ccc(-c2ccc(Cl)cc2)cc1,5.43,3.32,3.45
CC(C)NC(=O)c1cccc(-c2cccc(OCCN3CCSCC3c3ccccc3)c2)c1 (stereo not given),10.4,9.35,8.53

# Reference: ChEMBL document CHEMBL3433997, “St. Jude Leishmania screening dataset” (2016)
